SMILES strings stand for the structures. The source made the active and inactive calls.

Assay [1] concerns Plasmodium falciparum Sir2 (PF13_0152, Sir2A). The assay is described as follows: Plasmodium falciparum Sir2A binding compounds – biochemical, small-molecule microarray, 635 nm fluorescence, primary screen (AID 1098).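 Also: score merges spot fluorescence intensity with its signal-to-noise ratio.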 The conditions noted are these: fluorescence 635 nm, higher = more signal.
Assay [2] in a line: probe aDKK1 binding to arrayed compounds – biochemical, biotinylated probe, 635/667 nm fluorescence, primary screen (AID 1099).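 Also: score merges 667nm spot fluorescence with signal to noise across triplicate slides.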 The conditions noted are these: small-molecule microarray, higher = more signal.
Assay [3] can be described thus: probe aCHRDL2 binding to arrayed compounds – biochemical, biotinylated probe, 635/667 nm fluorescence, primary screen (AID 1100). The settings on record: small-molecule microarray, higher = more signal.
Assay [4] is described as follows: change in splice reporter luminescence, either direction, cell-based, HEK293, spliceosome inhibition project, primary screen (AID 1101).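 Also: HEK293 cells carrying a splicing-competent luciferase reporter gene; test concentration not given here.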 The conditions noted are these: HEK293 splicing luciferase reporter, 24 h, higher = more signal, called active from +8 up or from −8 down.
Assay [5] addresses Fibroblast growth factor 10 (Homo sapiens) (UniProt O15520). The assay is described as follows: compounds binding fibroblast growth factor 10 – biochemical, small-molecule microarray, 635 nm fluorescence, primary screen (AID 1102). The settings on record: FGF10 binding, fluorescence 635 nm, higher = more signal.
In assay [6] the test system is glycogen synthase kinase-3 (GSK3A per assay name; protocol says GSK3B). The assay is described as follows: compounds binding glycogen synthase kinase-3 – biochemical, small-molecule microarray, 635 nm fluorescence, GSK3A, primary screen (AID 1103). Also: the record names both GSK3A and GSK3B. The conditions noted are these: fluorescence 635 nm, higher = more signal.
For assay [7], the target named is Epidermal growth factor receptor (Homo sapiens) (UniProt P00533). The assay is described as follows: compounds binding epidermal growth factor receptor – biochemical, small-molecule microarray, 635 nm fluorescence, primary screen (AID 1104).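 Also: score merges 667 nm emission intensity with spot signal to noise over triplicate slides.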 The conditions noted are these: EGFR binding, higher = more signal.
Epidermal growth factor receptor (Homo sapiens), sequence (P00533 whole entry, looked up): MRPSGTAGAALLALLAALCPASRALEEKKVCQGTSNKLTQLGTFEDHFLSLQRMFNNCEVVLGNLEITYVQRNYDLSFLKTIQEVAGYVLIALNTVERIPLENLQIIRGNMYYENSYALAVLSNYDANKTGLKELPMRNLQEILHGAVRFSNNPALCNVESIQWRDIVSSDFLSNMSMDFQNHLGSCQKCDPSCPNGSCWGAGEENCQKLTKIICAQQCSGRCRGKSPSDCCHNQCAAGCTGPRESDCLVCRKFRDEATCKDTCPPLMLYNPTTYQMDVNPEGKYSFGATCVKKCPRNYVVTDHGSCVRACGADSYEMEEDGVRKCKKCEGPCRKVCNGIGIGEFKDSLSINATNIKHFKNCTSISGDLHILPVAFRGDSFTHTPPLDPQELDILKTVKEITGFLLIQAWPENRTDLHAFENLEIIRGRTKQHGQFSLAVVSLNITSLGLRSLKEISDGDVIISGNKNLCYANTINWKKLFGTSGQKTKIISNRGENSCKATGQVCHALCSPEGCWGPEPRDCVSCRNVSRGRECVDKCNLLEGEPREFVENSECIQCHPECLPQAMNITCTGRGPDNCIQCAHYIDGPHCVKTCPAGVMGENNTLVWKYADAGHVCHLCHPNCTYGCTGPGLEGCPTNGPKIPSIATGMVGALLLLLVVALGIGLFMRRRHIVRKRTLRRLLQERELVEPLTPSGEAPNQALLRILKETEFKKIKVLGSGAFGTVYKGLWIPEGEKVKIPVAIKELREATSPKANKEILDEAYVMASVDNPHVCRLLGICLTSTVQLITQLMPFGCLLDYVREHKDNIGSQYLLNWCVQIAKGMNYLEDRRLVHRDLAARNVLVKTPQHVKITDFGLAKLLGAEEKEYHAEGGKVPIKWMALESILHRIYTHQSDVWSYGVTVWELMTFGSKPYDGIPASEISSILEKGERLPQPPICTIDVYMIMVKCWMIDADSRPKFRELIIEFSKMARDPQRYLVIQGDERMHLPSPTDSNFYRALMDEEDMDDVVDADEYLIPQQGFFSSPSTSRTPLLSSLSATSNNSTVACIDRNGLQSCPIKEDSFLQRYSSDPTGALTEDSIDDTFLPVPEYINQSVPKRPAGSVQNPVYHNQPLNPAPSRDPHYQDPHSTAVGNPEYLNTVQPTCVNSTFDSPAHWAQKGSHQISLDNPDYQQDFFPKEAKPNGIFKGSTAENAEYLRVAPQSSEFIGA
Assay [8] concerns the target Follistatin-related protein 3 (Homo sapiens) (UniProt O95633). Briefly: compounds binding follistatin-related protein 3 – biochemical, small-molecule microarray, 635 nm fluorescence, primary screen (AID 1105).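 Also: score merges emission near 667 nm and signal to noise per printed spot across three slides.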 The settings on record: FSTL3 binding, higher = more signal.
The target of assay [9] is Dickkopf-related protein 1 (Homo sapiens) (UniProt O94907). Briefly: small molecules binding DKK1 protein – biochemical, small-molecule microarray, 635 nm fluorescence scan, primary screen (AID 1106).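 Also: score merges emission near 667 nm with signal to noise over three replicate slides.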 The conditions noted are these: higher = more signal.
Dickkopf-related protein 1 (Homo sapiens), sequence (O94907 whole entry, looked up): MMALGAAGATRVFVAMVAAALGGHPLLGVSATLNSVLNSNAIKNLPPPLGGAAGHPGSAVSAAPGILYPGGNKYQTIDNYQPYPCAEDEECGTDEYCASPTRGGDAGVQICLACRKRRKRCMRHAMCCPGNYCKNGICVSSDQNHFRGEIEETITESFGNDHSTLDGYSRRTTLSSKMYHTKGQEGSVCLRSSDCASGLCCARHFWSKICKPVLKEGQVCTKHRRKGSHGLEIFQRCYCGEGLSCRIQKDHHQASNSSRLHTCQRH
Assay [10] concerns Inhibin beta A chain (activin A). The assay is described as follows: small molecules binding activin A – biochemical, small-molecule microarray, 635 nm fluorescence scan, primary screen (AID 1107).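 Also: mouse activin A protein probed at 4.33 µg/mL on printed slides; score merges bound-protein fluorescence near 667 nm with spot signal-to-noise.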 The settings on record: INHBA, higher = more signal.
Assay [11] concerns Human papillomavirus type 1a protein E7 (residues 44-93). The assay is described as follows: small molecules binding HPV E7 44-93 – biochemical, small-molecule microarray, residues 44-93, 635 nm fluorescence, primary screen (AID 1108).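 Also: E7 fragment applied at 1 µg/mL in TBST for 1 h at 4 C; score combines spot fluorescence with its signal to noise ratio.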 The settings on record: fluorescence 635 nm, higher = more signal.
A short description of assay [12]: hepatitis C replication reporter changes, two-sided – Huh7 cells, luciferase reporter, HCV replication inhibitor project, primary screen (AID 1109).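 Also: huh7 hepatoma cells harbouring a luciferase neomycin HCV replicon reporter; luciferase luminescence as measure of HCV replicon replication; test concentration not given here.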 The settings on record: Huh7 HCV replicon luciferase reporter, 48 h; higher = more signal. (Reporter assays use an easily measured gene product as a stand-in for the process of interest.)
Assay [13] concerns the target Left-right determination factor 2 (Homo sapiens) (UniProt O00292). Briefly: small molecules binding LEFTY2 protein – biochemical, small-molecule microarray, 635 nm fluorescence scan, primary screen (AID 1110). The settings on record: higher = more signal.
For assay [14], the target named is Calmodulin-1 (Homo sapiens) (UniProt P0DP23). Briefly: small molecules binding calmodulin-1 with EGTA – biochemical, small-molecule microarray, Cy5-labelled CALM1, profiling panel (AID 1111).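 Also: labelled calmodulin applied in Tris saline Tween buffer holding calcium plus EGTA and DTT.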 The conditions noted are these: Cy5-CALM1 binding fluorescence, higher = more signal.
For assay [15] the target is unchanged. Briefly: small molecules binding Ca-loaded calmodulin-1 – biochemical, small-molecule microarray, Cy5-labelled CALM1, plus calcium, artefact control for SMM control-protein annotation, profiling panel (AID 1112).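 Also: score merges spot fluorescence with signal to noise from triplicate slides.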 The settings on record: Cy5-CALM1 binding fluorescence, higher = more signal.
Assay [16] is described as follows: probe aWnt5a binding to arrayed compounds – biochemical, biotinylated probe, 635/667 nm fluorescence, primary screen (AID 1113).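 Also: score merges 667 nm fluorescence intensity with signal-to-noise per printed feature.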 The settings on record: small-molecule microarray, higher = more signal.
A short description of assay [17]: probe aShh binding to arrayed compounds – biochemical, biotinylated probe, 635/667 nm fluorescence, primary screen (AID 1114).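 Also: probe is biotin-labelled aShh protein from a stem cell growth factor screen; measures binding of labelled protein to compounds printed on the slide; score merges feature fluorescence at 667 nm with signal-to-noise.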 The conditions noted are these: small-molecule microarray, higher = more signal.
The nature of assay [18]: probe aNog binding to arrayed compounds – biochemical, biotinylated probe, 635/667 nm fluorescence, primary screen (AID 1115).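 Also: probe is biotinylated aNog protein used at 0.15 µg/mL for 1 h at 4 C; z-score combines 667 nm fluorescence of each spot with its signal to noise.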 The conditions noted are these: small-molecule microarray, higher = more signal.
Assay [19] has as its target Torsin-1A-interacting protein 1 (Homo sapiens) (UniProt Q5JTV8). The assay is described as follows: compound microarray binding of lysate hLAP1 – cell lysate, small-molecule microarray, COS7 lysate, 635/667 nm fluorescence, primary screen (AID 1116). The settings on record: 635 nm fluorescence, higher = more signal.
Assay [20] deals with Alpha-bungarotoxin (Bungarus multicinctus) (UniProt P60615). Briefly: compounds binding labelled alpha-BTX control protein – biochemical, small-molecule microarray, Alexa647 label, 635/667 nm fluorescence, artefact control for SMM control protein annotation, profiling panel (AID 1117). The conditions noted are these: alpha-BTX-A647 binding fluorescence, higher = more signal.
Alpha-bungarotoxin (Bungarus multicinctus), sequence (P60615 whole entry, looked up): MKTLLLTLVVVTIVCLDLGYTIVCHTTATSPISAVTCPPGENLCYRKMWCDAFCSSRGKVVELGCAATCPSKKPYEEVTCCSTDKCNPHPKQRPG

Follistatin-related protein 3 (Homo sapiens), sequence (O95633 whole entry, looked up): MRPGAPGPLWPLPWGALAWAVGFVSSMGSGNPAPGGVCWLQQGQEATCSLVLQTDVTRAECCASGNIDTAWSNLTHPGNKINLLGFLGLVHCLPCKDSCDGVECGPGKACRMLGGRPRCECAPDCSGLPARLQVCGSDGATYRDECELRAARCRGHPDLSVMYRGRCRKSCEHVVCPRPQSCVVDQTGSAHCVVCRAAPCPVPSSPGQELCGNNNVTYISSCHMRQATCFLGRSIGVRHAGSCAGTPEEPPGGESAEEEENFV
Fibroblast growth factor 10 (Homo sapiens), sequence (O15520 whole entry, looked up): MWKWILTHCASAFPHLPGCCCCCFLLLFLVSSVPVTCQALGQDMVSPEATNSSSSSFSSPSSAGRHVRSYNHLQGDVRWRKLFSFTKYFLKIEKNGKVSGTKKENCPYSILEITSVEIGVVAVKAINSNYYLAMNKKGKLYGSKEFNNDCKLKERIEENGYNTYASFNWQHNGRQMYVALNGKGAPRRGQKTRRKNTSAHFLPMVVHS
Torsin-1A-interacting protein 1 (Homo sapiens), sequence (Q5JTV8 whole entry, looked up): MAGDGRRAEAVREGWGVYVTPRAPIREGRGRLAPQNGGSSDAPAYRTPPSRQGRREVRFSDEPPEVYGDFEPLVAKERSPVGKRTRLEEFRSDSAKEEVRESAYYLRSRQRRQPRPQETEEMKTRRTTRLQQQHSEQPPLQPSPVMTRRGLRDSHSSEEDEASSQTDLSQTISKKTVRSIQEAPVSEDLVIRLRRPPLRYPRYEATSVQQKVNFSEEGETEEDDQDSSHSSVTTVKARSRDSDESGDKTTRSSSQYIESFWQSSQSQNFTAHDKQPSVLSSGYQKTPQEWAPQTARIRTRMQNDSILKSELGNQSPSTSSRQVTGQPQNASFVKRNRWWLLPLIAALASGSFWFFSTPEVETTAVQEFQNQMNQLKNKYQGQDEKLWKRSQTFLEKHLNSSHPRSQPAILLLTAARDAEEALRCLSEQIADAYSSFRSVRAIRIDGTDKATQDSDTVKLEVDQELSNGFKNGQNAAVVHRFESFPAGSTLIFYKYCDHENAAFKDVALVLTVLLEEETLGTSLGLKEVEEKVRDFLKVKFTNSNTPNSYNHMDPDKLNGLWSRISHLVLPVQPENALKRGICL
Left-right determination factor 2 (Homo sapiens), sequence (O00292 whole entry, looked up): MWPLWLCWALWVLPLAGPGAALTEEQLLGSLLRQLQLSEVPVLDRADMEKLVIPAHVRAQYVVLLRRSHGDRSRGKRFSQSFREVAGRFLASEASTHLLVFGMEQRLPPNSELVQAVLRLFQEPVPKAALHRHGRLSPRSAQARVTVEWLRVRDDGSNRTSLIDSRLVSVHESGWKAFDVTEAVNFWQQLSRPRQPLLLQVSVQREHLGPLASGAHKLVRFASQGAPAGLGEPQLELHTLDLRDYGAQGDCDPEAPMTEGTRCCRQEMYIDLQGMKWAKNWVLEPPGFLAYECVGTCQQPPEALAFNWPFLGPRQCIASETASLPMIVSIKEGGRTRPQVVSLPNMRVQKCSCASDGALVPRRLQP

On to `COCCOC(=O)N1C(=O)[C@@]2(c3cc(C#CCNC(N)=O)ccc31)[C@H](c1ccc(O)cc1)N1[C@H](c3ccccc3)[C@H](c3ccccc3)OC(=O)[C@H]1[C@@H]2C(=O)N1CCCCCCC1`, for which the composite z-score stood at 1.08 in [1]; 0.614 in assay [2]; 0.356 in [3]; 1.25 in [5]; 0.43 in assay [6]; 0.611 in assay [7]. Also, the composite z-score was 1.38 in assay [8]; 0.969 in assay [9]; 0.85 in assay [10]; 1.13 in [11]; 0.817 in assay [13]; -0.0989 in [14]. Moreover, the composite z-score in assay [15] is -0.218; in assay [16], -0.0718; in assay [17], 0.108; in [18] it was -0.559; in assay [19] it was 0.774; in assay [20] it was 0.413. In addition, the results for the z-score in [4] and in [12] were -0.364 (inactive) and -0.768, respectively.

Turning to `COC(=O)CC=C[C@@H](C)[C@@H](C=NO[C@H](C)c1cn([C@@H]2COC[C@H]2O)nn1)OC`, the composite z-score is 0.626 in assay [1]; -0.43 in [2]; -0.611 in assay [3]; 0.739 in [5]; 0.617 in assay [6]; 0.856 in assay [7]. Moreover, the composite z-score in assay [8] is 1.06; in [9], 0.492; in assay [10] it was -0.335; in [11] it was 0.768; in assay [13], 0.589; in assay [14] it was -0.662. The composite z-score in assay [15] was -0.793; in assay [16], -0.0478; in assay [17], -0.291; in assay [18], -0.0762; in assay [19], -0.306; in assay [20], 1.01. Besides, the z-score in assay [4] is 0.605 (inactive); in [12] it was 0.128.

Turning to `CCCC[C@@H](O)C1=C(C)C[C@H]2C(=O)N(Cc3ccccc3)C(=O)[C@H]2[C@H]1CO`, the composite z-score was 0.222 in assay [1]; -0.407 in assay [2]; -0.494 in assay [3]; 0.264 in [5]; -0.0254 in assay [6]; 0.464 in assay [7]. Besides, the composite z-score is 0.449 in assay [8]; 0.524 in [9]; 0.899 in assay [10]; -0.101 in [11]; 0.521 in assay [13]; -0.349 in assay [14]. The composite z-score was -0.611 in assay [15]; -0.0478 in [16]; -0.0553 in assay [17]; -0.158 in assay [18]; 0.503 in assay [19]; -0.227 in [20]. The z-score is 0.0445 (inactive) in assay [4] and 0.156 in [12].

Regarding `CN1C(=O)C2C(C1=O)C1C=C(CCCO)C2C(c2ccc(CN3CCCC3)cc2)N1C` (stereo not given), the composite z-score was -0.583 in assay [1]; -0.32 in [2]; -0.268 in assay [3]; -0.684 in [5]; -0.0315 in assay [6]; -0.576 in assay [7]. For the same compound, the composite z-score is -0.186 in assay [8]; 0.142 in [9]; 0.523 in [10]; -0.0161 in [11]; 0.175 in assay [13]; -0.573 in assay [14]. Moreover, the composite z-score in [15] is -0.0923; in assay [16], -0.148; in assay [17] it was -0.273; in assay [18], 0.171; in assay [19] it was 0.0993; in [20], 0.0035. In addition, the z-score in assay [4] is -0.451 (inactive); in assay [12] it was -0.259.

Turning to `NC(=O)NCC#Cc1ccc2c(c1)[C@]1(C(=O)N2)[C@H](c2ccc(O)cc2)N2[C@H](c3ccccc3)[C@H](c3ccccc3)OC(=O)[C@H]2[C@@H]1C(=O)N1CCCCCCC1`, the composite z-score is 1.08 in [1]; 1.8 in assay [2]; 1.08 in [3]; 0.593 in assay [5]; -0.018 in assay [6]; 0.356 in [7]. Further, the composite z-score was 1.28 in assay [8]; 0.408 in assay [9]; 1.4 in assay [10]; 1.19 in assay [11]; 0.258 in assay [13]; 0.822 in assay [14]. Also, the composite z-score is 0.675 in assay [15]; 0.338 in assay [16]; 0.462 in [17]; -0.623 in assay [18]; 2.42 in [19]; 1.34 in [20]. For the same compound, the figures for the z-score in assay [4] and in assay [12] were 0.445 (inactive) and -0.421, respectively.

Turning to `CC(CCN1CCc2nc(-c3ccccc3)c(-c3ccccc3)cc2C1)=NOC[C@@H](C)[C@H](OCc1ccccc1)C(C)C`, the composite z-score in assay [1] is 1.42; in assay [2] it was -0.215; in assay [3], 0.213; in assay [5] it was -1.3; in assay [6] it was -1.52; in [7] it was -1.15. Besides, the composite z-score in assay [8] is -1.76; in [9], -1.21; in assay [10], 0.166; in assay [11], -1.08; in [13], -0.323; in assay [14], -0.607. Besides, the composite z-score was 0.343 in assay [15]; -0.134 in assay [16]; -0.304 in assay [17]; -0.278 in assay [18]; -0.424 in assay [19]; 1.14 in assay [20]. The z-score is -0.0457 (inactive) in [4] and -1.77 in assay [12].

Take `CCCNC(=O)[C@@H]1c2ccccc2C(=O)N(c2ccc(C)cn2)[C@H]1c1ccc(CO)cc1`: the composite z-score was 1.78 in [1]; 0.662 in assay [2]; 0.733 in assay [3]; -0.584 in [5]; -0.503 in assay [6]; -0.327 in assay [7]. Also, the composite z-score is -1.06 in assay [8]; -0.537 in assay [9]; 1.14 in [10]; -1.05 in assay [11]; -0.181 in assay [13]; -0.769 in assay [14]. Further, the composite z-score in assay [15] was -0.462; in assay [16], -0.238; in [17], -0.0155; in assay [18], -0.434; in [19], 0.185; in assay [20], 0.4. Also, the z-score was 1.12 (inactive) in assay [4] and 0.0924 in assay [12].
